The results in this text go back to PubChem BioAssay (NCI).

About 83,000 compounds went through this panel and 20% of them were active in at least one assay; those are over-represented in the sample as a whole.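 Activity criterion: percent growth below 10, measured after cells in 96-well plates were exposed to a single compound concentration for 48 hours.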 Active and inactive are the calls of the source.

One test concerns MDA-MB-231 breast. The test is described as follows: NCI-60 one-dose screen, 48 h (100 = growth as untreated, 0 = no growth, -100 = all killed). The settings on record: 10 µM unless noted.
With `CNC(=O)c1cc(Oc2ccc3nc(NC(=O)Nc4ccc(CN5CCOCC5)c(C(F)(F)F)c4)sc3c2)ccn1`, the growth is 28.8% (inactive). `Cc1cc(N/N=C/c2nc(-c3ccc(Cl)cc3)oc2C)c2cc(Br)ccc2n1`: the growth is 70.4% (inactive). On the same count and under the same terms, under `COc1cc(-c2cc(-c3nc4ccc(Cl)cc4[nH]3)[nH]n2)cc(OC)c1OC` stands 81.1% (inactive).

As for `COc1ccc(-c2cc(-c3cccnc3)nc3sc4c(=O)n(-c5ccc(C)cc5)cnc4c23)cc1OC`, the growth was 90.1% (inactive). Still for that read-out and setting: then `CN(C)c1ccc(/C=C\C2=[N+](C)c3ccccc3C2(C)C)cc1`, with 23% (inactive). Regarding `COc1ccc(-c2cc(-c3cccnc3)nc3sc4c(=O)n(-c5ccc(C)cc5)nnc4c23)cc1OC`, the growth is 79.6% (inactive). Regarding `COc1ccc(C/C(C)=C(\c2ccc(Cl)cc2)c2ccc(OCCN3CCCCCC3)cc2)cc1`, the growth is 99.9% (inactive). As for `O=C1C=CC(=O)N1c1ccc(Cc2ccc(N3C(=O)C=CC3=O)cc2)cc1`, the growth was 90.3% (inactive). The same measure, in the same setting: under `CN1CCN(Cc2ccc(NC(=O)c3[nH]ncc3Nc3ncnc4[nH]ccc34)cc2)CC1` stands 0.311% (active). On the same count and under the same terms, then `O=C(Nc1ccc(Oc2ccc(F)cc2)c(Cl)c1)c1cccnc1`, with 93.7% (inactive); and `OC(c1cccc(C(F)(F)F)c1)c1cnccc1NC1CCCCCC1` (stereo not given), with 10.6% (inactive); and `NS(=O)(=O)c1ccc(Nc2nc3n[nH]c(Nc4ccccc4)c3c(=O)[nH]2)cc1`, with 97.7% (inactive). For `O=C1/C(=C/c2ccccc2)CN(CCC(=O)N2C/C(=C\c3ccccc3)C(=O)/C(=C/c3ccccc3)C2)C/C1=C\c1ccccc1`, the growth is 75.2% (inactive). In the case of `CN1CCN(Cc2ccc(NC(=O)c3[nH]ncc3Nc3ncnc4c3CCC4)cc2)CC1`, the growth is -11.8% (active). `O=C1C(=O)N(CCCCn2cc(CO)nn2)c2ccccc21`: the growth was 98.2% (inactive).

In the case of `Cc1cc(Nc2nc(N3CCN(C)CC3)nc3ccccc23)n[nH]1`, the growth is 83.2% (inactive). Take `CC(=O)C1=C(O)C=C2Oc3c(C(=O)/C=C/c4cc(Cl)cc(Cl)c4)c(O)c(C)c(O)c3[C@]2(C)C1=O`: the growth is -30.9% (active). `O=C(Nc1ccc(CN2CCOCC2)cc1)c1[nH]ncc1Nc1ncnc2sccc12`: the growth is 15.8% (inactive). Same read-out and setting: under `COc1cc(-c2c3sc(=O)[nH]c3nc3c2c(=O)[nH]n3C(C)C)cc2c1OCO2` stands 101% (inactive); under `O=C1/C(=C/c2ccc(Cl)c(Cl)c2)CN(C(=O)CCN2CCC(=NO)CC2)C/C1=C\c1ccc(Cl)c(Cl)c1`, -90.5% (active); under `CCN(CC)CCCC(C)Nc1ccnc2c(OC)cccc12` (stereo not given), 107% (inactive).

With `COc1ccc(-c2cn3c(-c4ccc(OC)cc4)cnc3c(Oc3ccc4c(C)cc(=O)oc4c3)n2)cc1`, the growth is 6.29% (active).

With `CN1CCN(Cc2ccc(NC(=O)c3[nH]ncc3Nc3ncnc4sccc34)cc2)CC1`, the growth was -4.43% (active). Same read-out and setting: then `O=C([C@@H](COCc1ccccc1)N1C(=O)[C@@H](N2C(=O)OC[C@@H]2c2ccccc2)[C@H]1/C=C/c1ccccc1)N1CCC(CCN2CCCCC2)CC1`, with 72.6% (inactive). `OCCNCCNc1c2ccccc2nc2ccccc12`: the growth is 57.9% (inactive). On to `CC[C@H](Nc1ncnc(N)c1C(N)=O)c1nc2cccc(NCc3ccc(C(=O)NO)cc3)c2c(=O)n1-c1ccccc1`, for which the growth was 83.8% (inactive). As to `CCCCCCCCCc1cc(CN2CCCCC2)c(O)c(CN2CCCCC2)c1`, the growth is 30.9% (inactive). For `CN1CCN(Cc2ccc(NC(=O)c3cncc(C#Cc4cnc(N)c5cccnc45)c3)cc2C(F)(F)F)CC1`, the growth is -20% (active).

Take `C=C1CC2(OC1=O)C(=O)N(CCCCCCCCCCCCN1C(=O)C3(CC(=C)C(=O)O3)c3ccccc31)c1ccccc12` (stereo not given): the growth was 55.8% (inactive).

As to `Cn1c2ccccc2c2c3c(c4c5ccccc5[nH]c4c21)C(=O)N(N)C3=O`, the growth is 82.9% (inactive). For the compound `Cn1c2ccccc2c2c3c(c4c5ccccc5n(CCCCCC#N)c4c21)C(=O)N(O)C3=O`, the growth was 27.9% (inactive).

As for `COC(/C=C/c1ccc([N+](=O)[O-])cc1)OC`, the growth was 91.2% (inactive). As to `O=C(CNC1C2CC3CC(C2)CC1C3)Sc1nnc2sc3ccccc3n12` (stereo not given), the growth is 81.5% (inactive). As for `C=CC[N+]1(CC)CCN=C1CCCCCCCCCCCCCCCCC` (stereo not given), the growth was -89.7% (active). For the compound `CN1CCN(Cc2ccc(NC(=O)c3[nH]ncc3Nc3ccnc4ccsc34)cc2)CC1`, the growth is 12.6% (inactive). Same read-out and setting: under `CN1/C(=C\C=C\C2=[N+](C)c3ccccc3C2(C)C)C(C)(C)c2ccccc21` stands 6.24% (active); under `CS(=O)(=O)c1ccc(-c2cnc3ccc(-c4cccc(S(C)(=O)=O)c4)nn23)cc1`, 49.4% (inactive). Turning to `COc1ccc(C/C(C)=C(\c2ccc(OCCN3CCCCCC3)cc2)c2ccc(OC(=O)C3CCCCC3)cc2)cc1`, the growth was 67.6% (inactive).

A further test has as its system RXF 393 renal. The description is as above. The settings on record: 10 µM unless noted.
Take `CNC(=O)c1cc(Oc2ccc3nc(NC(=O)Nc4ccc(CN5CCOCC5)c(C(F)(F)F)c4)sc3c2)ccn1`: the growth is 44.6% (inactive).

Regarding `Cc1cc(N/N=C/c2nc(-c3ccc(Cl)cc3)oc2C)c2cc(Br)ccc2n1`, the growth was 98.6% (inactive). For the compound `COc1cc(-c2cc(-c3nc4ccc(Cl)cc4[nH]3)[nH]n2)cc(OC)c1OC`, the growth is 46.6% (inactive). Turning to `COc1ccc(-c2cc(-c3cccnc3)nc3sc4c(=O)n(-c5ccc(C)cc5)cnc4c23)cc1OC`, the growth was 98.5% (inactive). On to `CN(C)c1ccc(/C=C\C2=[N+](C)c3ccccc3C2(C)C)cc1`, for which the growth is 37.3% (inactive).

On to `COc1ccc(-c2cc(-c3cccnc3)nc3sc4c(=O)n(-c5ccc(C)cc5)nnc4c23)cc1OC`, for which the growth was 101% (inactive). On the same count and under the same terms, under `COc1ccc(C/C(C)=C(\c2ccc(Cl)cc2)c2ccc(OCCN3CCCCCC3)cc2)cc1` stands 93.1% (inactive).

In the case of `O=C1C=CC(=O)N1c1ccc(Cc2ccc(N3C(=O)C=CC3=O)cc2)cc1`, the growth is 106% (inactive). The same measure, in the same setting: under `CN1CCN(Cc2ccc(NC(=O)c3[nH]ncc3Nc3ncnc4[nH]ccc34)cc2)CC1` stands -70.2% (active); under `O=C(Nc1ccc(Oc2ccc(F)cc2)c(Cl)c1)c1cccnc1`, 90.2% (inactive). The same measure, in the same setting: under `OC(c1cccc(C(F)(F)F)c1)c1cnccc1NC1CCCCCC1` (stereo not given) stands 32.3% (inactive).

For the compound `NS(=O)(=O)c1ccc(Nc2nc3n[nH]c(Nc4ccccc4)c3c(=O)[nH]2)cc1`, the growth is 115% (inactive).

`O=C1/C(=C/c2ccccc2)CN(CCC(=O)N2C/C(=C\c3ccccc3)C(=O)/C(=C/c3ccccc3)C2)C/C1=C\c1ccccc1`: the growth was 57.4% (inactive). For the compound `CN1CCN(Cc2ccc(NC(=O)c3[nH]ncc3Nc3ncnc4c3CCC4)cc2)CC1`, the growth was -49.7% (active).

For `O=C1C(=O)N(CCCCn2cc(CO)nn2)c2ccccc21`, the growth was 99.7% (inactive). Same read-out and setting: under `CC(=O)C1=C(O)C=C2Oc3c(C(=O)/C=C/c4cc(Cl)cc(Cl)c4)c(O)c(C)c(O)c3[C@]2(C)C1=O` stands -40.4% (active).

Consider `O=C(Nc1ccc(CN2CCOCC2)cc1)c1[nH]ncc1Nc1ncnc2sccc12`, for which the growth was -43% (active). For `COc1cc(-c2c3sc(=O)[nH]c3nc3c2c(=O)[nH]n3C(C)C)cc2c1OCO2`, the growth is 94.5% (inactive). Consider `O=C1/C(=C/c2ccc(Cl)c(Cl)c2)CN(C(=O)CCN2CCC(=NO)CC2)C/C1=C\c1ccc(Cl)c(Cl)c1`, for which the growth was -88.8% (active). `CCN(CC)CCCC(C)Nc1ccnc2c(OC)cccc12` (stereo not given): the growth is 135% (inactive). Same read-out and setting: then `COc1ccc(-c2cn3c(-c4ccc(OC)cc4)cnc3c(Oc3ccc4c(C)cc(=O)oc4c3)n2)cc1`, with -20.8% (active). As to `CN1CCN(Cc2ccc(NC(=O)c3[nH]ncc3Nc3ncnc4sccc34)cc2)CC1`, the growth was -51.1% (active).

In the case of `O=C([C@@H](COCc1ccccc1)N1C(=O)[C@@H](N2C(=O)OC[C@@H]2c2ccccc2)[C@H]1/C=C/c1ccccc1)N1CCC(CCN2CCCCC2)CC1`, the growth is 88.7% (inactive). `OCCNCCNc1c2ccccc2nc2ccccc12`: the growth was 102% (inactive). In the case of `CC[C@H](Nc1ncnc(N)c1C(N)=O)c1nc2cccc(NCc3ccc(C(=O)NO)cc3)c2c(=O)n1-c1ccccc1`, the growth is 55.2% (inactive). The same measure, in the same setting: under `CCCCCCCCCc1cc(CN2CCCCC2)c(O)c(CN2CCCCC2)c1` stands 78.3% (inactive); under `CN1CCN(Cc2ccc(NC(=O)c3cncc(C#Cc4cnc(N)c5cccnc45)c3)cc2C(F)(F)F)CC1`, -18.2% (active). As to `C=C1CC2(OC1=O)C(=O)N(CCCCCCCCCCCCN1C(=O)C3(CC(=C)C(=O)O3)c3ccccc31)c1ccccc12` (stereo not given), the growth is 52.8% (inactive). With `Cn1c2ccccc2c2c3c(c4c5ccccc5[nH]c4c21)C(=O)N(N)C3=O`, the growth was 67.9% (inactive). As for `Cn1c2ccccc2c2c3c(c4c5ccccc5n(CCCCCC#N)c4c21)C(=O)N(O)C3=O`, the growth is -21.8% (active).

Regarding `COC(/C=C/c1ccc([N+](=O)[O-])cc1)OC`, the growth is 87.5% (inactive). On the same count and under the same terms, then `O=C(CNC1C2CC3CC(C2)CC1C3)Sc1nnc2sc3ccccc3n12` (stereo not given), with 114% (inactive); and `C=CC[N+]1(CC)CCN=C1CCCCCCCCCCCCCCCCC` (stereo not given), with -90.3% (active). Still for that read-out and setting: under `CN1CCN(Cc2ccc(NC(=O)c3[nH]ncc3Nc3ccnc4ccsc34)cc2)CC1` stands -44.9% (active).

Take `CN1/C(=C\C=C\C2=[N+](C)c3ccccc3C2(C)C)C(C)(C)c2ccccc21`: the growth is -12.4% (active). Regarding `CS(=O)(=O)c1ccc(-c2cnc3ccc(-c4cccc(S(C)(=O)=O)c4)nn23)cc1`, the growth was 9.52% (active).

With `COc1ccc(C/C(C)=C(\c2ccc(OCCN3CCCCCC3)cc2)c2ccc(OC(=O)C3CCCCC3)cc2)cc1`, the growth was 60.4% (inactive).
